Test results as given in the supplement of paper PMC4466140.

The binders below were run against AgAbp1 (assay: SPOT peptide array binding signal intensity (averaged, normalized) (arbitrary units (background-subtracted, floor 0; scale differs between SH3 domains)); higher = stronger binding of the SH3 domain to the peptide).
How it was run: (§1)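 Binding signal refers to normalized, background-subtracted spot intensity averaged over replicates, expressed in arbitrary units that differ between domains. GST-fused SH3 domains from four yeast species were incubated at 10 μg/ml overnight at 4°C on cellulose membranes of synthetic 15-mer peptides with cysteines replaced by serines. Bound protein was detected with anti-GST antibody, an HRP anti-mouse secondary and luminol, and quantified with Genespotter.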

Question: How did the “SPOT peptide array binding signal intensity” value turn out when FFRRSELYLPNSSKA was run?
Answer: The value was 2.

Each binder was assayed against AgBbc1 in the same assay as above.
How it was run: as §1

Question: FFRRSELYLPNSSKA was tested. Which “SPOT peptide array binding signal intensity” value did it give?
Answer: Its value is 3.75.

The binders below were run against AgBem1-D1 in the same assay as above.
How it was run: as §1

Question: With FFRRSELYLPNSSKA as the binder, how does the “SPOT peptide array binding signal intensity” value read?
Answer: Its value is 31.5.

These binders were tested against AgBzz1-D1 in the same assay as above.
How it was run: as §1

Question: With FFRRSELYLPNSSKA as the binder, how does the “SPOT peptide array binding signal intensity” value read?
Answer: The value was 26.5.

The binders below were run against AgBzz1-D2 in the same assay as above.
How it was run: as §1

Question: Which “SPOT peptide array binding signal intensity” value does the source give for FFRRSELYLPNSSKA here?
Answer: Its value is 22.5.

These binders were tested against AgCyk3 in the same assay as above.
How it was run: as §1

Question: How did the “SPOT peptide array binding signal intensity” value turn out when FFRRSELYLPNSSKA was run?
Answer: The value was no more than 0.

What follows are binders tested against AgFus1 in the same assay as above.
How it was run: as §1

Question: For FFRRSELYLPNSSKA, which “SPOT peptide array binding signal intensity” value is on record?
Answer: The value was 162.

Each binder was assayed against AgHof1 in the same assay as above.
How it was run: as §1

Question: For FFRRSELYLPNSSKA, which “SPOT peptide array binding signal intensity” value is on record?
Answer: The value was 25.

The binders below were run against AgHse1 in the same assay as above.
How it was run: as §1

Question: Which “SPOT peptide array binding signal intensity” value does the source give for FFRRSELYLPNSSKA here?
Answer: The value was 1000.

These binders were tested against AgLsb1 in the same assay as above.
How it was run: as §1

Question: With FFRRSELYLPNSSKA as the binder, how does the “SPOT peptide array binding signal intensity” value read?
Answer: Its value is 1.75.

What follows are binders tested against AgLsb4 in the same assay as above.
How it was run: as §1

Question: FFRRSELYLPNSSKA was tested. Which “SPOT peptide array binding signal intensity” value did it give?
Answer: Its value is 47.5.

These binders were tested against AgMyo5 in the same assay as above.
How it was run: as §1

Question: With FFRRSELYLPNSSKA as the binder, how does the “SPOT peptide array binding signal intensity” value read?
Answer: The value was 7.25.

These binders were tested against AgNbp2 in the same assay as above.
How it was run: as §1

Question: Which “SPOT peptide array binding signal intensity” value does the source give for FFRRSELYLPNSSKA here?
Answer: Its value is 11.

These binders were tested against AgRvs167 in the same assay as above.
How it was run: as §1

Question: How did the “SPOT peptide array binding signal intensity” value turn out when FFRRSELYLPNSSKA was run?
Answer: Its value is 1.67.

These binders were tested against AgSho1 in the same assay as above.
How it was run: as §1

Question: FFRRSELYLPNSSKA was tested. Which “SPOT peptide array binding signal intensity” value did it give?
Answer: Its value is 25.

The binders below were run against AgSla1-D1-D2 in the same assay as above.
How it was run: as §1

Question: Which “SPOT peptide array binding signal intensity” value does the source give for FFRRSELYLPNSSKA here?
Answer: The value was 122.

What follows are binders tested against AgSla1-D3 in the same assay as above.
How it was run: as §1

Question: With FFRRSELYLPNSSKA as the binder, how does the “SPOT peptide array binding signal intensity” value read?
Answer: Its value is 5.5.

These binders were tested against CaAbp1-D1 in the same assay as above.
How it was run: as §1

Question: FFRRSELYLPNSSKA was tested. Which “SPOT peptide array binding signal intensity” value did it give?
Answer: Its value is 70.

What follows are binders tested against CaAbp1-D2 in the same assay as above.
How it was run: as §1

Question: Which “SPOT peptide array binding signal intensity” value does the source give for FFRRSELYLPNSSKA here?
Answer: Its value is 51.5.

What follows are binders tested against CaBbc1 in the same assay as above.
How it was run: as §1

Question: Which “SPOT peptide array binding signal intensity” value does the source give for FFRRSELYLPNSSKA here?
Answer: Its value is 0.25.

These binders were tested against CaBem1-D1 in the same assay as above.
How it was run: as §1

Question: For FFRRSELYLPNSSKA, which “SPOT peptide array binding signal intensity” value is on record?
Answer: The value was 9.

What follows are binders tested against CaBzz1-D1 in the same assay as above.
How it was run: as §1

Question: For FFRRSELYLPNSSKA, which “SPOT peptide array binding signal intensity” value is on record?
Answer: Its value is 95.

The binders below were run against CaBzz1-D2 in the same assay as above.
How it was run: as §1

Question: Which “SPOT peptide array binding signal intensity” value does the source give for FFRRSELYLPNSSKA here?
Answer: The value was 32.2.

Each binder was assayed against CaCyk3 in the same assay as above.
How it was run: as §1

Question: FFRRSELYLPNSSKA was tested. Which “SPOT peptide array binding signal intensity” value did it give?
Answer: The value was no more than 0.

What follows are binders tested against CaFus1 in the same assay as above.
How it was run: as §1

Question: With FFRRSELYLPNSSKA as the binder, how does the “SPOT peptide array binding signal intensity” value read?
Answer: Its value is 624.

The binders below were run against CaHof1 in the same assay as above.
How it was run: as §1

Question: FFRRSELYLPNSSKA was tested. Which “SPOT peptide array binding signal intensity” value did it give?
Answer: The value was no more than 0.

The binders below were run against CaHse1 in the same assay as above.
How it was run: as §1

Question: FFRRSELYLPNSSKA was tested. Which “SPOT peptide array binding signal intensity” value did it give?
Answer: The value was 3.

What follows are binders tested against CaLsb1 in the same assay as above.
How it was run: as §1

Question: Which “SPOT peptide array binding signal intensity” value does the source give for FFRRSELYLPNSSKA here?
Answer: Its value is 0.5.

What follows are binders tested against CaLsb4 in the same assay as above.
How it was run: as §1

Question: FFRRSELYLPNSSKA was tested. Which “SPOT peptide array binding signal intensity” value did it give?
Answer: The value was 13.

Each binder was assayed against CaMyo5 in the same assay as above.
How it was run: as §1

Question: With FFRRSELYLPNSSKA as the binder, how does the “SPOT peptide array binding signal intensity” value read?
Answer: The value was 14.2.
